Screening results (PubChem)
HT1080NT lethal = qHTS for induction of synthetic lethality in tumor cells producing 2HG: qHTS for the HT-1080-NT fibrosarcoma cell line; HT-1080-NT fibrosarcoma viability, CellTiter-Glo ATP luminescence, 48 h; Potency, µM (top dose mostly 46.1 µM), for the others: top-dose activity, negative = less viability, actives largely listed as cytotoxic; 1.6% of 360,000 active; AID 686970, 2013;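 further: NT is the 2HG producing partner of a matched IDH1 knockdown line; potency means the concentration at half of the fitted maximal effect; 0% = DMSO-treated cells and -100% = media-only wells without cells; nearly all actives have a fitted effect of over 55% in size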
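Compounds were tested in concentration-response format on HT-1080-NT cells for 48 hours at 37 degrees C. Cell viability came from CellTiter-Glo luminescence; curves were classified by r2, response magnitude and activity.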
HT1080 IDH1KD tx = qHTS for induction of synthetic lethality in tumor cells producing 2HG: qHTS for the HT-1080-IDH1KD cell line; HT-1080 IDH1 knockdown viability, ATP luminescence, 48 h; Potency, µM (series often up to 46.1 µM), for inactives: at the top dose activity, negative = toxicity, hits mostly cytotoxic; AID 686971, 2013; 2% of 360,000 active;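 further: potency means the concentration at half of the fitted maximal effect; 0% = DMSO wells and -100% = cell-free medium wells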
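Using the IDH1-knockdown HT-1080 line run in the same batch and compound series as the NT line, viability after 48 h at 37 °C was determined by CellTiter-Glo luminescence and expressed as % activity.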
TDP1 cell noCPT = qHTS for Inhibitors of human tyrosyl-DNA phosphodiesterase 1 (TDP1): qHTS in cells in absence of CPT. Potency, µM (highest dose often 46.2 µM), without a hit: at the top dose activity change, negative = growth inhibition, actives largely listed as inhibitors. 15% of 420,000 active. DT40 Tdp1-/- hTDP1 cells, no CPT, ATP luminescence, 48 h; further: potency means the concentration at half of the fitted maximal effect; nearly all actives have a fitted effect of over 55% in size
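Cells were dispensed at 400 per well, compounds added by pin tool, plates incubated ≥48 hr at 37 °C, then CellTiter-Glo added for 30 min at room temperature before luminescence reading. Line: DT40 Tdp1-/- complemented with hTDP1; camptothecin omitted.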
IL1B secr inh = qHTS for Inhibitors of Inflammasome Signaling: IL-1-beta AlphaLISA Primary Screen; THP-1 LPS/ATP IL-1B secretion, AlphaLISA, 16 h; stronger effect = lower value; activity change, % at 57.5 µM; 4.7% of 360,000 active; in the data active means activity change below about -50%; inconclusive means mostly about -30% to -49%
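Secreted IL-1B measured by AlphaLISA bead assay after 16 h compound exposure of THP-1 cells; compounds (final up to 57.5 uM) added 1 h before LPS (250 ng/mL) and ATP (1.25 mM) stimulation; lower signal means less secretion.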
DT40 TDP1 CPT = qHTS for Inhibitors of human tyrosyl-DNA phosphodiesterase 1 (TDP1): qHTS in cells in presence of CPT; chicken DT40 Tdp1-/-;hTDP1 cells + 20 nM CPT, ATP luminescence, 48 h; Potency, µM (top dose mostly 46.2 µM), for the others: at the top dose activity change, negative = growth inhibition, most hits filed as inhibitors; 12% of 420,000 active; further: potency means the concentration at half of the fitted maximal effect; nearly all actives have a fitted effect of over 55% in size
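Chicken DT40 Tdp1-/- cells stably complemented with human TDP1 were seeded at 400 cells/well in medium containing 20 nM camptothecin, exposed to pin-transferred compounds, and grown at 37 °C for at least 48 hr. Viability was read as ATP luminescence.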
An asterisk follows results filed as active; ? = inconclusive; nt = no result given; [ ] = remark or other dose. A selection: hits, their analogues and other compounds. The true share with any hit is near 19%. Unless noted, the call rests on the fitted dose curve; in most records, active means well fitted curve in the direction sought with a large enough effect; inconclusive means small, poorly fitted or top-dose-only effect, or another doubt; inactive means no such curve, though single readings can be large; an effect the other way counts as inactive or inconclusive. Unless noted, on the % scale 0 is the no-effect control and ±100 the full control effect.

SMILES	HT1080NT lethal	HT1080 IDH1KD tx	TDP1 cell noCPT	IL1B secr inh	DT40 TDP1 CPT
COc1cc2c(cc1C(F)(F)F)N(C(=O)Nc1cc(F)cc(-c3cccnc3)c1)CC2	11.2µM*	?	3.55µM*	nt	4.47µM*
Oc1ccc(F)c2cccnc12	?	0.0%	14.6µM*	-70.2*	13µM*
CCCCN(C)CC(O)Cn1cc(/C=C/C(=O)c2ccc(C)cc2)c2ccccc21 (stereo not given)	?	?	9.2µM*	?	7.31µM*
CCc1nc(C)ccc1OCC(=O)N1CCc2c([nH]c3ccccc23)C1c1ccccn1 (stereo not given)	-11.6%	-17.7%	23.1µM*	?	20.6µM*
Cc1ncc(CN2CCCC(C(=O)Nc3ccc(-c4ccco4)cc3)C2)cn1 (stereo not given)	12.4%	0.6%	-18.4%	-18.1	2.2%
CC(=O)Nc1ccc(C(=O)OCC(=O)c2ccc(C)c([N+](=O)[O-])c2)cc1	6.6%	3.2%	-27.6%	-0.5	3.5%
Cc1cc(O)ccc1N=Cc1c(C(F)(F)F)[nH][nH]c1=O	-5.5%	-1.9%	10.3µM*	-6.8	23.1µM*
NC(=O)CN1C(=O)C(=O)N(Cc2cccc(C(F)(F)F)c2)C1=O	3.8%	1.2%	11.0%	18.6	4.7%
COc1ccc(CCNC(=O)CSc2nc(=O)n3cc(C)ccc3n2)cc1OC	1.0%	2.3%	-2.3%	5.6	0.2%
CCC(=O)N1CCC2(CC1)Oc1ccc(Cl)cc1C(=O)C21CC(c2ccccc2)=NO1 (stereo not given)	-1.0%	-7.3%	25.9µM*	-18.6	?
O=C(N/N=C/c1ccccc1)c1cccc2ccccc12	-18.1%	-3.0%	1.3µM*	3.8	?
CC1Cc2nc(SCC(N)=O)n(C)c(=O)c2S1 (stereo not given)	-11.9%	9.6%	-10.7%	-23.2	1.7%
COc1ccccc1CN(C)CC(=O)Nc1ccc(Cl)cc1C(F)(F)F	-14.4%	-10.6%	14.6µM*	-7.0	20.6µM*
CCOC(=O)c1cc(-c2ccc(C)cc2)n(CC(=O)Nc2cccc(C(C)=O)c2)c1C	nt	nt	?	nt	-20.9%
Cc1cccc(-n2ncc3c(NCCc4ccc(S(N)(=O)=O)cc4)ncnc32)c1	-15.1%	-20.2%	?	-12.6	29.1µM*
COc1ccc(NC(=O)C2CCN(c3nc(-c4ccc(OC)cc4)no3)CC2)cc1	1.7%	-3.8%	?	-4.4	?
O=C(CCc1ccccc1)N/N=C/c1cc(Br)ccc1O	?	?	4.11µM*	19.6	2.59µM*
CCOc1ccc(-c2ccc(NS(=O)(=O)c3ccc(C)cc3)cc2)nn1	nt	nt	?	nt	16.4µM*
Cc1cccc(C(=O)NNC(=O)Nc2ccccc2)c1	14.2%	0.3%	-27.4%	9.4	-5.6%
Cn1cccc1C(=O)N1CCC2(CCN(C(=O)Nc3cccc(F)c3)CC2)CC1	nt	nt	?	nt	23.1µM*
CCOc1cc(S(=O)(=O)Nc2cc(C)cc(C)c2)ccc1Cl	?	?	16.4µM*	-58.8*	16.4µM*
COc1ccc(C(=O)CCc2ccccc2)c(O)c1	?	5.4%	-11.5%	-23.8	22.5%
O=C(Oc1ccc(Cl)c2cccnc12)N1CCCCC1	0.0%	-23.3%	-8.9%	10.0	5.0%
COc1ccc(-n2nnnc2/C=C/Nc2cc(C(F)(F)F)ccc2OC)cc1	-0.5%	-1.4%	?	-8.5	?
CCc1ccc2[nH]c(=O)c(CN(Cc3ccc(F)cc3)C(c3nnnn3CCN3CCOCC3)C(C)C)cc2c1 (stereo not given)	11.7%	-26.8%	?	23.8	?
SMILES	HT1080NT lethal	HT1080 IDH1KD tx	TDP1 cell noCPT	IL1B secr inh	DT40 TDP1 CPT
Cc1cccc(NC(=O)CN2CCc3cc4c(cc3C2C)OCCCO4)c1 (stereo not given)	-5.1%	-16.4%	?	-54.0*	?
O=C1Nc2ccccc2N(C(=O)c2c(F)cccc2F)C1c1nc2ccccc2[nH]1 (stereo not given)	-29.5%	?	-29.8%	19.4	?
Oc1ccccc1CNc1cccc2cccnc12	?	?	?	6.8	?
Cc1ccc(NC(=O)C(=Cc2ccc(C(=O)O)cc2)C(=O)Nc2ccc(C)cc2C)c(C)c1	14.6µM*	11.6µM*	2.91µM*	-100.0*	5.17µM*
COc1ccc(CN(C)CC(O)COc2ccc(C(=O)c3ccccc3)cc2)c(OC)c1OC (stereo not given)	20.6µM*	?	16.4µM*	-66.9*	?
O=C(C[n+]1cccc(CNC(=O)c2ccc(OC(F)F)cc2)c1)c1ccccc1	-4.0%	10.8%	-5.4%	-90.9*	-10.5%
Cc1csc(NC(=O)CSc2ccc3nnc(CCNS(=O)(=O)c4ccccc4)n3n2)n1	5.9%	-5.8%	?	44.1	0.3%
Cc1nc(N)nc(N)c1-c1ccc(Cl)c(Cl)c1	?	0.581µM*	0.164µM*	-10.9	0.259µM*
C=CCN1C(=O)/C(=C/C=C2/N(CC)c3ccc(S(=O)(=O)N(C)C)cc3N2CC)SC1=S	-4.5%	-13.1%	?	13.2	?
CCOC(=O)C1CCCN(CC(=O)N2CCCc3c2c(=O)oc2ccc(OCc4ccccc4)cc32)C1 (stereo not given)	nt	nt	?	nt	-8.9%
CC(C)c1ccc(C2c3c(oc4ccc(Cl)cc4c3=O)C(=O)N2CCCN2CCOCC2)cc1 (stereo not given)	nt	nt	?	nt	18.4µM*
COC(=O)C[C@H]1C=C[C@@H](NC(=O)C2CC2)[C@@H](CO)O1	18.5%	29.1%	3.3%	22.2	3.4%
O=C1NC2c3c(Cl)sc(Cl)c3C(=O)C2O1 (stereo not given)	?	?	20.6µM*	-102.7*	20.6µM*
O=C(Nc1ccc(Cl)cc1)C(Cl)C(=O)c1ccccc1 (stereo not given)	-12.1%	?	13µM*	?	9.2µM*
Cc1ccc(S(=O)(=O)N2CCN(c3nc(-c4cccs4)nc4ccccc34)CC2)cc1	25.1%	8.8%	11.2µM*	nt	?
COCCNC(=O)c1c(N)n(CCCn2ccnc2)c2nc3ccccc3nc12	-6.0%	-7.9%	-15.1%	?	-8.9%
O=C(NCc1ccc(Br)cc1)OC1CC2CC1[C@H]1CCCCN1C2=O (stereo not given in full)	3.2%	2.3%	-27.6%	1.5	-12.7%
O=C(CCc1ccccc1)N/N=C\c1cc2c(cc1Br)OCO2	3.4%	3.8%	?	2.6	?
O=C(CN(C(=O)c1csnn1)c1ccccc1F)NCc1ccc2c(c1)OCO2	4.9%	0.1%	-2.1%	-7.4	11.0%
CCn1c(=O)c2[nH]c(SC)nc2n(CC)c1=O	0.1%	-5.9%	-7.8%	12.1	2.6%
CCCOc1ccc([N+](=O)[O-])cc1C1NC(=S)NC(c2ccccc2)=C1C(=O)OCC (stereo not given)	-16.1%	-8.5%	20.6µM*	-29.1	?
Cc1noc(C)c1C(=O)N1CCC2(CCCN(c3ccncc3)C2)CC1	nt	nt	-4.3%	nt	25.1%
